Experiment [1] relates to PRMT1 (protein arginine N-methyltransferase 1). Kind of experiment: small molecules binding arginine methyltransferase PRMT1 – biochemical, small-molecule microarray, 635 nm fluorescence, primary screen (AID 1088).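 Also: binding of Prmt1 protein to compounds spotted on small-molecule microarray slides.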 Particulars: higher = more signal.
Experiment [2] can be described thus: growth effects on S. cerevisiae YJM789 – YJM789 clinical isolate, OD600, 24 h, basal, primary screen (AID 1089).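 Also: growth of clinical yeast isolate S. cerevisiae YJM 789 seeded 1000 cells per well; test concentration not given here.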 The conditions noted are these: higher = more signal, called active from +8 up or from −8 down.
Experiment [3] can be described thus: S. pombe growth modifiers, basal conditions – strain 972, OD600, 24 h, no modulator, primary screen (AID 1090).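 Also: basal condition with compound alone and no growth modifier present; test concentration not given here.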 Particulars: S. pombe 972 growth, higher = more signal, called active from +8 up or from −8 down.
A short description of experiment [4]: budding yeast growth modifiers under rapamycin – strain BY4716, OD600, 96 h, primary screen (AID 1091). Also: test concentration not given here. Particulars: S. cerevisiae BY4716 + rapamycin, higher = more signal, called active from +8 up or from −8 down.
Experiment [5] deals with Torsin-1A-interacting protein 2 (Homo sapiens) (UniProt Q8NFQ8). Description: small molecules binding lysate-expressed LULL1 – cell lysate, human LULL1 lysate, 635/667 nm fluorescence, primary screen (AID 1092).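 Also: probe is lysate of COS7 cells overexpressing human LULL1; score merges per-feature 667 nm fluorescence with signal-to-noise.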 Particulars: small-molecule microarray, hLULL1 lysate binding, 635 nm fluorescence; higher = more signal.
The nature of experiment [6]: optical density change of DRC41 E. coli – strain DRC41, OD650, 24 h, E. coli filamentation project, primary screen (AID 1093).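 Also: MC1000 strain lacking acrAB efflux and sulA so SOS filamentation is blocked; test concentration not given here.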 The conditions noted are these: E. coli DRC41 growth, higher = more signal, called active from +8 up or from −8 down.
The nature of experiment [7]: probe aLefty2 binding to arrayed compounds – biochemical, biotinylated probe, 635/667 nm fluorescence, primary screen (AID 1094).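 Also: score merges spot fluorescence near 667 nm with spot signal-to-noise ratio.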 The conditions noted are these: small-molecule microarray, higher = more signal.
The test system of experiment [8] is Noggin (protein binding on small-molecule microarray). Description: small molecules binding Noggin protein – biochemical, 635/667 nm fluorescence, primary screen (AID 1095).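 Also: score merges 667 nm feature fluorescence with signal to noise over triplicate slides.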 The conditions noted are these: 635 nm fluorescence, higher = more signal.
The target in experiment [9] is Neurogenic locus notch homolog protein 3 (Homo sapiens) (UniProt Q9UM47). Kind of experiment: small molecules binding NOTCH3 protein – biochemical, 635/667 nm fluorescence, primary screen (AID 1096). Particulars: small-molecule microarray, 635 nm fluorescence, higher = more signal.
Experiment [10] can be described thus: probe aEGFR binding to arrayed compounds – biochemical, biotinylated probe, 635/667 nm fluorescence, primary screen (AID 1097).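 Also: probe is a biotinylated anti-EGFR antibody binding compounds printed on slides; score combines fluorescence near 667 nm and signal to noise of each spot.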 The conditions noted are these: small-molecule microarray, higher = more signal.
The subject of experiment [11] is Plasmodium falciparum Sir2 (PF13_0152, Sir2A). Description: Plasmodium falciparum Sir2A binding compounds – biochemical, small-molecule microarray, 635 nm fluorescence, primary screen (AID 1098).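 Also: score merges spot fluorescence intensity with its signal-to-noise ratio.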 The conditions noted are these: fluorescence 635 nm, higher = more signal.
Experiment [12] in a line: probe aDKK1 binding to arrayed compounds – biochemical, biotinylated probe, 635/667 nm fluorescence, primary screen (AID 1099).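 Also: score merges 667nm spot fluorescence with signal to noise across triplicate slides; reference of the scale not given here.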 Particulars: small-molecule microarray, higher = more signal.
Experiment [13] in a line: probe aCHRDL2 binding to arrayed compounds – biochemical, biotinylated probe, 635/667 nm fluorescence, primary screen (AID 1100). Particulars: small-molecule microarray, higher = more signal.
Experiment [14] can be described thus: change in splice reporter luminescence, either direction, cell-based, HEK293, spliceosome inhibition project, primary screen (AID 1101).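 Also: HEK293 cells carrying a splicing-competent luciferase reporter gene; test concentration not given here.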 Particulars: HEK293 splicing luciferase reporter, 24 h, higher = more signal, called active from +8 up or from −8 down. (In general: A reporter such as luciferase makes a cellular process visible.)
The target in experiment [15] is Fibroblast growth factor 10 (Homo sapiens) (UniProt O15520). Kind of experiment: compounds binding fibroblast growth factor 10 – biochemical, small-molecule microarray, 635 nm fluorescence, primary screen (AID 1102). The conditions noted are these: FGF10 binding, fluorescence 635 nm, higher = more signal.
Experiment [16] relates to glycogen synthase kinase-3 (GSK3A per assay name; protocol says GSK3B). Kind of experiment: compounds binding glycogen synthase kinase-3 – biochemical, small-molecule microarray, 635 nm fluorescence, GSK3A, primary screen (AID 1103). Also: the record names both GSK3A and GSK3B. The conditions noted are these: fluorescence 635 nm, higher = more signal.
For experiment [17], the target named is Epidermal growth factor receptor (Homo sapiens) (UniProt P00533). Kind of experiment: compounds binding epidermal growth factor receptor – biochemical, small-molecule microarray, 635 nm fluorescence, primary screen (AID 1104).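 Also: score merges 667 nm emission intensity with spot signal to noise over triplicate slides.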 Particulars: EGFR binding, higher = more signal.
Experiment [18] has as its target Follistatin-related protein 3 (Homo sapiens) (UniProt O95633). Description: compounds binding follistatin-related protein 3 – biochemical, small-molecule microarray, 635 nm fluorescence, primary screen (AID 1105).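 Also: score merges emission near 667 nm and signal to noise per printed spot across three slides.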 The conditions noted are these: FSTL3 binding, higher = more signal.
Experiment [19] addresses Dickkopf-related protein 1 (Homo sapiens) (UniProt O94907). Kind of experiment: small molecules binding DKK1 protein – biochemical, small-molecule microarray, 635 nm fluorescence scan, primary screen (AID 1106).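 Also: score merges emission near 667 nm with signal to noise over three replicate slides.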 The conditions noted are these: higher = more signal.
For experiment [20], the system named is Inhibin beta A chain (activin A). Description: small molecules binding activin A – biochemical, small-molecule microarray, 635 nm fluorescence scan, primary screen (AID 1107).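 Also: mouse activin A protein probed at 4.33 µg/mL on printed slides; score merges bound-protein fluorescence near 667 nm with spot signal-to-noise.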 Particulars: INHBA, higher = more signal.

The source made the active and inactive calls.

Sequence of Fibroblast growth factor 10 (Homo sapiens) (O15520 whole entry, looked up): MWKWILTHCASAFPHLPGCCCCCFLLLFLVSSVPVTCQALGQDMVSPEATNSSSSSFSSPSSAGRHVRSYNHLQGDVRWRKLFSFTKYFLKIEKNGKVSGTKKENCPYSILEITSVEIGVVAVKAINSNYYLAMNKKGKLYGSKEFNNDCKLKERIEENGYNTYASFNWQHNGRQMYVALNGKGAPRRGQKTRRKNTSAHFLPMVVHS
Sequence of Epidermal growth factor receptor (Homo sapiens) (P00533 whole entry, looked up): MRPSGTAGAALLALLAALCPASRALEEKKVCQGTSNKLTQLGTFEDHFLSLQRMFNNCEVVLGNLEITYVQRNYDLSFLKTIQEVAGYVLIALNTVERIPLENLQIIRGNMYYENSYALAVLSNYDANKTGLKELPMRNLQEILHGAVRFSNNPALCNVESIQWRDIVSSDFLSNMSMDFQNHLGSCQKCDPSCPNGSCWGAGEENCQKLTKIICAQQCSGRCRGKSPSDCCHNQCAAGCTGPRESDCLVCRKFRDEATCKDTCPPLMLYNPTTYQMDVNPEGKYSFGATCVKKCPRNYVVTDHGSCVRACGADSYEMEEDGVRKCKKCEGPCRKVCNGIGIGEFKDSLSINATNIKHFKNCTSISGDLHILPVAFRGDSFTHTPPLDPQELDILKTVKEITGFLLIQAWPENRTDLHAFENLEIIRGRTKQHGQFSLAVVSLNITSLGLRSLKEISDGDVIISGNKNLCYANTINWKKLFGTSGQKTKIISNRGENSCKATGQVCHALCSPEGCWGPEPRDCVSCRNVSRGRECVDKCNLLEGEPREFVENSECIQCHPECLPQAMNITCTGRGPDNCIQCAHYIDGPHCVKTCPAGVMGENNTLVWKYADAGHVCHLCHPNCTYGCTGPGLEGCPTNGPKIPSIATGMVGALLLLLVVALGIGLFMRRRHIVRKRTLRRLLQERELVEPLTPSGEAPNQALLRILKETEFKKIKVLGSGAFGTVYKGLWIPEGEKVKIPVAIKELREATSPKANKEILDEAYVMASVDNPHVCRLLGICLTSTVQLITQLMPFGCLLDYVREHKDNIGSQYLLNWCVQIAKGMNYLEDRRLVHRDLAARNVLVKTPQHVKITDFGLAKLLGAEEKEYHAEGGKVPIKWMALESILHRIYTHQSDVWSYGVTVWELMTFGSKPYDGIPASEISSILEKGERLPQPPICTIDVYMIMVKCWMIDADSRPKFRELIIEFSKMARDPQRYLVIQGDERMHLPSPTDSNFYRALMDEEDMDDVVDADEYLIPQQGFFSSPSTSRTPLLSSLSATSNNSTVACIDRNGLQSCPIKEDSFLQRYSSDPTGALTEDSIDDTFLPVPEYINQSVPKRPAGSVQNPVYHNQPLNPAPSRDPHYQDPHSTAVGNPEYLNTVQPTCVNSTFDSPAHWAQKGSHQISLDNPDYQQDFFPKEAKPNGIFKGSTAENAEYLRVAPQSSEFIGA
Sequence of Dickkopf-related protein 1 (Homo sapiens) (O94907 whole entry, looked up): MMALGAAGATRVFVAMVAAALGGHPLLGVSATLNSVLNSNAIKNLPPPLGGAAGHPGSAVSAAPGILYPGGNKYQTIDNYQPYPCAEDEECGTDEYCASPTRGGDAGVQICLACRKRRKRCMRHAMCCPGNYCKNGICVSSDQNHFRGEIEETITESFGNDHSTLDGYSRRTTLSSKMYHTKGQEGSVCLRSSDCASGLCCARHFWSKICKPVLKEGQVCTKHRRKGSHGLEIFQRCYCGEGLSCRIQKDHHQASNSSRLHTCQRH
Sequence of Torsin-1A-interacting protein 2 (Homo sapiens) (Q8NFQ8 whole entry, looked up): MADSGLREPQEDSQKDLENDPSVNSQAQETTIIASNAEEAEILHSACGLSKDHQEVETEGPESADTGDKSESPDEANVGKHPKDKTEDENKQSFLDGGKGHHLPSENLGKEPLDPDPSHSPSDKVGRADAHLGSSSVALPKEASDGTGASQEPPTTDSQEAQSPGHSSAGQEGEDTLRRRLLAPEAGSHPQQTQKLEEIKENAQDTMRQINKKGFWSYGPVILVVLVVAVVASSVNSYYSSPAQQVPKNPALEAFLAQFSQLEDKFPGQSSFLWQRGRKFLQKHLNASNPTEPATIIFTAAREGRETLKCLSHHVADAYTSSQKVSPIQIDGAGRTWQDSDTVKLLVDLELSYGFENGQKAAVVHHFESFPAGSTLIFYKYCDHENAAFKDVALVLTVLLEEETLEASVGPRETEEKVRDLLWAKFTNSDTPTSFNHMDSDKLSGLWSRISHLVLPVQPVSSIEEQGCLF
Sequence of Neurogenic locus notch homolog protein 3 (Homo sapiens) (Q9UM47 whole entry, looked up): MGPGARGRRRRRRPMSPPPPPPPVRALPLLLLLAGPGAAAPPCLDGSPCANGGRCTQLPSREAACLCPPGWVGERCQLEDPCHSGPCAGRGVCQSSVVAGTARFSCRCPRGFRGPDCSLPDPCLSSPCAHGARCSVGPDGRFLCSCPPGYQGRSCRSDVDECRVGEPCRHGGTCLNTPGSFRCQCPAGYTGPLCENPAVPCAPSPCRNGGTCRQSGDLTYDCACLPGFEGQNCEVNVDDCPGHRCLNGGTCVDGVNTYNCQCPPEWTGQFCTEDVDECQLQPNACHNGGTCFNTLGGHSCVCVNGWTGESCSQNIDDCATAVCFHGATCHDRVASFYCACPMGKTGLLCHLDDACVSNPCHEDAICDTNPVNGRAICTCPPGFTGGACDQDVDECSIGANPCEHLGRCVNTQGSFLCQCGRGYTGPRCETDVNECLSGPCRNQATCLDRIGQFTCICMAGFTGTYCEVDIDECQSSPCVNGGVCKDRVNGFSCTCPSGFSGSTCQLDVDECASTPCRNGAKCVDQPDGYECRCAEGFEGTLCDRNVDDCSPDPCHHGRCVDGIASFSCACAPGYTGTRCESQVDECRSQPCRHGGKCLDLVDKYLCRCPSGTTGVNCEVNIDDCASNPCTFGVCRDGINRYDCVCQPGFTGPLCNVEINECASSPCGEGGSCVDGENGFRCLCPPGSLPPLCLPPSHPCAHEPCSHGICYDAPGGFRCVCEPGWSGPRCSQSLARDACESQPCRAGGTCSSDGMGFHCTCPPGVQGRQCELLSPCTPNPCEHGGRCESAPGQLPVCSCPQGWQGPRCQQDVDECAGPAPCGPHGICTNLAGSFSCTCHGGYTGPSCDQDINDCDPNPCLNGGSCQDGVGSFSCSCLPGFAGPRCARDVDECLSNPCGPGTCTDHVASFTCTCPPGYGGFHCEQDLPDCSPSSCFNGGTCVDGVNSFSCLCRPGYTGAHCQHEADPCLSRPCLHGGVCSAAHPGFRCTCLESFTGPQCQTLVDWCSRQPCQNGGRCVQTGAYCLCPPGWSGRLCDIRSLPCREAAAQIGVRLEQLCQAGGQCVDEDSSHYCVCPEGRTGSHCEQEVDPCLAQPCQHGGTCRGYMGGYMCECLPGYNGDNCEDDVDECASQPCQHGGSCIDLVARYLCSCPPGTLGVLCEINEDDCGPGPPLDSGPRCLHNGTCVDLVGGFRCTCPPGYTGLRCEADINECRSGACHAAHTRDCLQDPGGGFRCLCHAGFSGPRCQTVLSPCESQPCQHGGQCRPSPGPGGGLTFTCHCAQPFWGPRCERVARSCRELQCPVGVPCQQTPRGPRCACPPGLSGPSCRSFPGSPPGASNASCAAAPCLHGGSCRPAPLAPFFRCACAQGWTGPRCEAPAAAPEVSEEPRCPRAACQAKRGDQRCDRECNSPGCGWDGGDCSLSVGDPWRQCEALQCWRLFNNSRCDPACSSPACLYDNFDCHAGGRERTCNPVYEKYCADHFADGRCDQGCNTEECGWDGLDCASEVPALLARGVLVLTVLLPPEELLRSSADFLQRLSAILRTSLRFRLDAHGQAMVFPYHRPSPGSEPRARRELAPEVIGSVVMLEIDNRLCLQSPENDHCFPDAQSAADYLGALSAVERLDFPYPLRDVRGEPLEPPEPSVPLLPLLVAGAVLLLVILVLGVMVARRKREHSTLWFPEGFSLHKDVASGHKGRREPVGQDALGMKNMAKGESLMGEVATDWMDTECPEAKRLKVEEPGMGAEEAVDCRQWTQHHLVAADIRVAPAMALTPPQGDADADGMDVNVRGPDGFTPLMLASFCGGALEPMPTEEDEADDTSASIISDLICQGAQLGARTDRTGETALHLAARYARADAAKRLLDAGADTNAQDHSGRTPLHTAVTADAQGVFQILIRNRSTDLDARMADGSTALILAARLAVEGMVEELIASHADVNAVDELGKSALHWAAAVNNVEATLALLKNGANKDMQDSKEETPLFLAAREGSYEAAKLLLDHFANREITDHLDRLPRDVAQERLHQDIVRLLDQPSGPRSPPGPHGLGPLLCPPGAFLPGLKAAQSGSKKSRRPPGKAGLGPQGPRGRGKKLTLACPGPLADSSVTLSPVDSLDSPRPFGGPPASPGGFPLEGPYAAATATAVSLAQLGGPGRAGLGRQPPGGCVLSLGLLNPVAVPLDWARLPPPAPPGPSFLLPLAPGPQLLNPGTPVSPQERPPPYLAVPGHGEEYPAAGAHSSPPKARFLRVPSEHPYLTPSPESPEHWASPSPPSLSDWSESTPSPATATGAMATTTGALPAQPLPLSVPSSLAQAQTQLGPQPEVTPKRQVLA
Sequence of Follistatin-related protein 3 (Homo sapiens) (O95633 whole entry, looked up): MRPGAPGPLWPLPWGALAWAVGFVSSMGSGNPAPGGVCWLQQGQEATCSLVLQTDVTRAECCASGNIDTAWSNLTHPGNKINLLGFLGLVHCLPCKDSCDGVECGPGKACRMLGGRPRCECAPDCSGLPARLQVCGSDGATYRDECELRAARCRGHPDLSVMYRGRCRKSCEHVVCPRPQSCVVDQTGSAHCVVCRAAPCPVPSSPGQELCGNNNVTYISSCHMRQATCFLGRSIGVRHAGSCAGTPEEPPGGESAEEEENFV

Turning to `COc1ccc(C(=O)Nc2ccc(CN3C(=O)[C@]4(O[C@H](CC(=O)N5Cc6ccccc6C[C@H]5CO)[C@@H]([Si](C)(C)c5ccc(OC)cc5)[C@@H]4C)c4ccccc43)cc2)cc1`, the composite z-score in [1] was 1.56; in experiment [5], 1.77; in [7], -0.145; in experiment [8] it was 1.34; in experiment [9], 1.13; in experiment [10], -0.096. Further, the composite z-score in [11] is 1.57; in experiment [12] it was -0.196; in experiment [13], -0.165; in [15] it was 1.06; in experiment [16] it was 0.837; in experiment [17], 0.749. Also, the figures for the composite z-score in [18], in experiment [19] and in [20] were 0.833, 0.786 and 0.518, respectively. Also, the z-score in [2] was 0.186 (inactive); in experiment [3], 1.04 (inactive); in experiment [4], 3.94 (inactive); in experiment [6], 0.315 (inactive); in [14] it was -1.18 (inactive).

With `CC(C)[Si](C#C[Si](C(C)C)(C(C)C)C(C)C)(O[C@H](c1ccccc1)c1cn(Cc2ccccc2)nn1)C(C)C`, the composite z-score in experiment [1] is 1.26; in [5], 0.754; in experiment [7], -0.028; in [8] it was 0.751; in experiment [9] it was 0.361; in experiment [10], 0.0129. Besides, the composite z-score is 0.144 in [11]; -0.138 in experiment [12]; -0.465 in [13]; 0.279 in experiment [15]; 0.654 in [16]; 0.392 in [17]. For the same compound, the figures for the composite z-score in experiment [18], in experiment [19] and in experiment [20] were 0.628, 0.405 and 0.218, respectively. Moreover, the z-score in experiment [2] was 0.242 (inactive); in experiment [3] it was 0.641 (inactive); in experiment [4], 0.0108 (inactive); in [6], 0.769 (inactive); in experiment [14] it was 0.501 (inactive).

As to `O=C1O[C@@H](c2ccccc2)[C@@H](c2ccccc2)N2[C@@H](c3ccc(OCCO)cc3)[C@]3(C(=O)Nc4ccc(C#CC5=CCCCC5)cc43)[C@@H](C(=O)NC[C@H](O)c3ccccc3)[C@H]12`, the composite z-score in experiment [1] was 1.36; in [5] it was 2.46; in experiment [7], -0.0696; in experiment [8] it was 1.51; in [9], 1.02; in experiment [10], -0.246. For the same compound, the composite z-score in experiment [11] is 0.674; in experiment [12] it was -0.653; in [13], -0.762; in [15], 1.4; in [16], 1.31; in [17], 0.445. Also, the values for the composite z-score in experiment [18], in [19] and in experiment [20] were 1.4, 0.708 and 1.07, respectively. The z-score in experiment [2] is 1.99 (inactive); in [3], 2.17 (inactive); in experiment [4] it was 4.09 (inactive); in [6], -0.749 (inactive); in experiment [14] it was 0.556 (inactive).

Consider `CCOC(=O)C[C@H]1[C@H](OC(=O)c2ccc(C(=O)c3ccccc3)cc2)[C@@H](NC(=O)C2CCCCC2)c2cc(OCCCO)ccc2N1C(=O)c1ccc2ccccc2n1`, for which the composite z-score in experiment [1] is 1.34; in experiment [5], 2.01; in experiment [7], -0.02; in [8], 0.887; in [9], 1.13; in experiment [10], 0.0213. The composite z-score in [11] is 0.698; in [12] it was -0.0699; in [13], -0.125; in experiment [15] it was 0.839; in [16] it was 0.432; in experiment [17], 0.34. Besides, the composite z-score in experiment [18] was determined as 1.03; in experiment [19], 0.595; in experiment [20] it was 0.456. Besides, the z-score in experiment [2] is -0.882 (inactive); in [3] it was 0.708 (inactive); in experiment [4], 0.276 (inactive); in [6], 1.25 (inactive); in experiment [14], 0.112 (inactive).

Regarding `Cc1ccc(S[C@]2(C(=O)NCC(F)(F)F)CC(=O)N(Cc3cc(C(F)(F)F)cc(C(F)(F)F)c3)[C@@H]2c2ccc(CO)cc2I)cc1`, the composite z-score is -0.0631 in [1]; -0.0923 in [5]; -0.054 in experiment [7]; -0.716 in [8]; -1.32 in experiment [9]; -0.556 in experiment [10]. Further, the composite z-score is 1.4 in experiment [11]; -0.647 in experiment [12]; 1.02 in [13]; -1.03 in experiment [15]; -0.466 in experiment [16]; -0.552 in experiment [17]. Also, the values for the composite z-score in experiment [18], in experiment [19] and in experiment [20] were 0.0535, -1.26 and 0.948, respectively. In addition, the z-score in experiment [2] was -2.58 (inactive); in experiment [3], -2.58 (inactive); in experiment [4] it was -0.857 (inactive); in experiment [6] it was -0.3 (inactive); in experiment [14], -0.719 (inactive).
